DAX1 inh-1 = DAX1 (NR0B1) inhibitors, primary screen, cell-based, HEK293, Gal4-DAX1, luciferase luminescence | Nuclear receptor subfamily 0 group B member 1 (Homo sapiens), P51843 | HEK293 Gal4-DAX1 luciferase reporter | inhibition, % at 6.75 µM | hit rate 0.99% among 340,000 | AID 504766, 2011;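 active means inhibition above the mean over all tested compounds plus 3 SD, cut at about 4.2% in these data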;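 further: 0% = DAX1-transfected cells with DMSO and 100% = empty-vector control cells with DMSO; inhibition shows as a rise in luminescence from relieved DAX1 repression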
ssDAF-12 act = S. stercoralis DAF-12 nuclear receptor activators, primary screen, cell-based, luminescence, HEK293, GRIP1 co-expression, lit1-tk-luc; AID 652126, 2013; activation, % at 6.8 µM; HEK293 ssDAF-12/GRIP1 lit1-tk-luc reporter; % of 3 µM dafachronic acid response; Nuclear hormone receptor DAF-12 (Strongyloides stercoralis); hit rate 1% among 370,000;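 active means activation above the mean over all tested compounds plus 3 SD, cut at about 0.9% in these data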;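 further: 0% = DMSO-only wells and 100% = 3 µM delta7-dafachronic acid wells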
PolyA inh = polyadenylation inhibitors in yeast reporter cells, primary screen, luminescence, S. cerevisiae; activity score, % at 12 µM; hit rate 0.02% among 300,000; S. cerevisiae SKY197-pL101 polyadenylation reporter, beta-gal luminescence; efflux-impaired pdr1/pdr3 knockout yeast; score 100 = 6 SD above DMSO;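 active means lowest replicate activity score at least 50, where 100 means six control SD above control mean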;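 further: yeast exposed to compound for 9 h at 30 °C; higher score means more reporter readthrough which indicates perturbed polyadenylation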
DAX1 inh-2 = DAX1 (NR0B1) inhibitors on StAR promoter, primary screen, cell-based, luminescence, SF-1 (NR5A1), full-length DAX-1. HEK293T StAR-luciferase reporter, SF-1/DAX-1 repression relief. inhibition, % at 6.8 µM. hit rate 1.1% among 370,000. AID 652010, 2013;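 active means inhibition above the mean over all tested compounds plus 3 SD, cut at about 3.6% in these data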;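 further: 0% = DAX-1 cells with DMSO and 100% = cells lacking DAX-1 with DMSO; higher inhibition means more luminescence from relief of DAX-1 repression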
hgDAF12 agonist = H. glycines DAF-12 receptor agonists, primary screen, cell-based, luminescence, HEK293, GAL4 fusion, UAS-luciferase | Nuclear hormone receptor DAF-12 (Heterodera glycines), GAL4 fusion | HEK293 GAL4-hgDAF12 UAS-luciferase reporter, agonist luminescence; normalized to butyrate control | activation, % at 6.8 µM | hit rate 1.8% among 370,000 | AID 687014, 2013;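 active means activation above a cutoff set at the mean of all screened compounds plus 3 SD, cut at about 10% in these data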;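 further: 0% = DMSO wells and 100% = sodium butyrate wells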
hcDAF-12 act = H. contortus DAF-12 nuclear receptor activators, primary screen, cell-based, luminescence, HEK293, lit1-tk-luc reporter | hit rate 1.4% among 370,000 | HEK293 hcDAF-12 lit1-tk-luc reporter; 0% DMSO, 100% Δ7-dafachronic acid | activation, % at 6.8 µM;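 active means activation above the mean of all tested compounds plus 3 SD, cut at about 5.5% in these data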;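 further: 100% = response to 3 µM Δ7-dafachronic acid high control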
LXRb hcDAF ctr = LXR agonists, Gal4 luciferase reporter, confirmation, counter-screen for hcDAF-12 agonist project, cell-based, luminescence, HEK293, H. contortus campaign. shares compounds with hcDAF-12 act. HEK293 Gal4-LXR tk-luc reporter, 24 h; normalized: DMSO 0%, positive control 100%. activation, % at 6.8 µM. 3,400 tested, under 10 active. AID 743027, 2013;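 active means mean percent activation of the reporter above a cutoff set as the average over tested compounds plus their standard deviation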
Target sequence (P55055 whole entry, looked up, the tested form may be a part): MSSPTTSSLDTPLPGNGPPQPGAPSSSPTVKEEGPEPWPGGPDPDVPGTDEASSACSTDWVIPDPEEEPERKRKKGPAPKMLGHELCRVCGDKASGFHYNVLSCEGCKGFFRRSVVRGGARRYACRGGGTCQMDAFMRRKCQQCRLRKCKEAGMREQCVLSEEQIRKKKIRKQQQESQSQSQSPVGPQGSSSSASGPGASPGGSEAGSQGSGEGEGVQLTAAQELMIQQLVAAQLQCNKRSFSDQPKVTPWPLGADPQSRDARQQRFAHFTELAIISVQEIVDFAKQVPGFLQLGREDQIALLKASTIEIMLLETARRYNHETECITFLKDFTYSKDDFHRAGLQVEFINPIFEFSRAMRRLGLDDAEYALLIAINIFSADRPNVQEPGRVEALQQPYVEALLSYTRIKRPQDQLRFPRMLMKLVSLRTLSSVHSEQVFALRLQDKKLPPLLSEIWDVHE
hcDAF12 ag = H. contortus DAF-12 receptor agonists, confirmation, cell-based, luminescence, HEK293, lit1-tk-luc, triplicate; shares compounds with hcDAF-12 act; HEK293 hcDAF-12 lit1-tk-luc reporter; % of Δ7-dafachronic acid response; activation, % at 6.8 µM; hit rate 61% among 3,400; AID 743032, 2013;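 active means mean activation across triplicate tests above the threshold derived from the earlier primary screen, cut at about 5.5% in these data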;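 further: 0% = DMSO only wells and 100% = 3 µM Δ7-dafachronic acid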
* = called active by the depositor; ? = inconclusive; / = no result shown. This is a sample that favours compounds with a hit; in the whole collection about 4.1% have one here.

SMILES	DAX1 inh-1	ssDAF-12 act	PolyA inh	DAX1 inh-2	hgDAF12 agonist	hcDAF-12 act	LXRb hcDAF ctr	hcDAF12 ag
COc1ccc(C(C#N)N2N=C(c3ccccc3)CC2c2ccccc2)cc1OC (centres undefined)	2	0	-9	2	7	8.7*	0	2
CC(=O)Nc1sc2c(c1-c1cc3ccccc3o1)CCNC2	/	0	/	/	2	5	/	/
Cc1ccsc1/C=N/NC(=O)CNC(=O)c1ccccc1	0	-1	-7	0	2	0	/	/
CCCc1nc2c(C)cc(Br)cn2c1Cc1cccc(Cl)c1	/	1	/	1	1	5	/	/
O=C(O)c1[nH]c2ccccc2c1C(c1cc(Br)ccc1O)c1c(C(=O)O)[nH]c2ccccc12	1	1	-4	0	0	7.1*	0	3
O=C(NC1=NCCS1)c1sc2cc(F)ccc2c1Cl	3	1.3*	-18	2	11*	9.4*	2	15*
Cc1nc2c(-c3ccccc3)cnn2c(N2CCOCC2)c1C	3	0	-25	3	13*	12*	1	9.0*
O=[N+]([O-])c1ccc(OC2OCC(O)C(O)C2O)cc1 (centres undefined)	/	-1	/	-1	0	0	/	/
Cc1ccc2nc3c(c(N)c2c1)CCN3c1ccccc1	-2	-2	12	-1	0	0	/	/
COc1cc(/C=C/C(=O)OCC(=O)Nc2cccc(F)c2)ccc1O	0	-1	/	1	-2	0	/	/
Cc1[nH]n(-c2ccccc2)c(=O)c1N=Nc1ccc(Cl)cc1	0	0	15	0	2	8.6*	0	5
CCOc1ccc(-n2c(SC/C=C/c3ccccc3)nnc2-c2cccs2)cc1	/	-2	/	-1	1	-1	/	/
CSc1nc2n(n1)C(c1cccc(F)c1)C(C(=O)Nc1ccc(C)cc1C)=C(C)N2 (centres undefined)	-1	0	-3	-1	0	-2	/	/
COc1ccccc1/C=N\Nc1ccccc1[N+](=O)[O-]	7.9*	-1	-6	1	6	7.0*	2	6.4*
O=C(Nc1ccccc1N1CCCCC1)c1ncoc1-c1cccc(F)c1	1	-1	-12	1	1	7.0*	0	2
CNc1ccccc(-c2ccc3ccccc3n2)c1=O	0	0	-14	0	3	7.0*	1	7.2*
Nc1cccc(-c2nc3ccccc3s2)c1	1	1.4*	-13	3	13*	12*	1	6.4*
Cc1cc(NC(=S)NC(=O)C2CC2)ccc1Br	4.9*	0	?	1	10	8.8*	0	6.3*
CCc1ccc2oc(-c3cc(N)ccc3Cl)nc2c1	2	1.3*	-31	2	9	14*	1	9.8*
CCOC(=O)C(C)(C)Sc1nc2c(cnn2-c2ccc(C)cc2)c(=O)[nH]1	0	-1	1	0	2	8.8*	0	0
CCn1c(SCC(=O)N2CCCCC2)nc2c([nH]c3ccccc32)c1=O	2	0	/	1	4	2	/	/
CCCNC(=O)C(Cc1ccc(OC)cc1)NC(=O)c1ccc(Cl)cc1 (centres undefined)	1	-1	/	1	-1	-1	/	/
COc1ccc(OC)c(CN2C(=O)CSCC2(C)c2nnnn2C2CCCC2)c1 (centres undefined)	/	-1	/	-1	0	0	/	/
COc1cc2c(c(Br)c1N)-c1cc(Br)c(N)cc1C2=O	-1	-1	/	3	5	6.9*	0	8.8*
O=C(NC(=S)Nc1ccccc1N1CCCC1)c1ccc(F)cc1	0	0	-3	0	6	9.1*	0	3
SMILES	DAX1 inh-1	ssDAF-12 act	PolyA inh	DAX1 inh-2	hgDAF12 agonist	hcDAF-12 act	LXRb hcDAF ctr	hcDAF12 ag
CC(=O)Oc1c(Br)cc(N(C(C)=O)S(=O)(=O)c2ccccc2)c2ccccc12	-1	0	-20	-2	0	12*	0	2
COc1cc2c(cc1NC(=O)Nc1ccc(C)cc1)oc1ccccc12	-1	-1	5	0	7	8.5*	0	1
O=C(NCCc1c[nH]c2ccccc12)OCc1cn(Cc2cccc(C(F)(F)F)c2)nn1	/	-1	/	1	-4	-3	/	/
Oc1[nH]c2ccccc2c1C=Nc1ccc2c(c1)OCCO2	2	1	-20	3	13*	8.4*	1	6.9*
O=C(O)c1ccc(-c2noc(-c3ccccc3F)n2)cc1	-3	0	8	2	8	6.8*	2	7.0*
CC1CCCCN1S(=O)(=O)c1ccc(C(=O)Nc2ccccc2-c2nc3ccccc3s2)cc1 (centres undefined)	0	0	12	0	1	11*	0	4
Clc1ccc(-n2c(Cc3cccs3)nnc2SC/C=C/c2ccccc2)cc1	/	-1	/	0	-1	1	/	/
CC(C)NC(=O)N[C@@H]1C[C@@H]2O[C@@H](CO)CC[C@@H]2O[C@@H]1CCc1ccc(-c2ccc(F)cc2)cc1	/	-1	/	-1	1	-1	/	/
Cn1c(/C(C#N)=C(\O)c2ccc(Cl)s2)nc2ccccc21	1	0	-11	1	3	8.0*	0	8.3*
CCOC(=O)N1CCN(C(=O)CSc2nc3c([nH]c4ccccc43)c(=O)n2CC)CC1	0	0	17	-5	1	8.3*	0	1
COC(=O)[C@]12C[C@H](CC(=O)NCCCN3CCCC3=O)C(=O)N(Cc3ccc4c(c3)OCO4)C1=C[C@H](C(C)(C)C)O[C@@H]2C	/	-1	/	0	-1	0	/	/
S=C(Nc1cccc(Cl)c1)N(CCCN1CCCC1)Cc1cccn1Cc1ccc(Cl)cc1	2	-1	-1	0	1	-1	/	/
C[C@H](CO)N1C[C@H](C)[C@H](CN(C)S(=O)(=O)c2cccs2)Oc2ncc(Br)cc2C1=O	/	0	/	-1	-2	0	/	/
COCCN1Cc2cc(C(=O)OC)c3c(c2C1=O)c1cc(F)ccc1n3C(=O)c1ccccc1	/	-2	/	-2	-5	-1	/	/

Bioassay records (PubChem)
